Screening results from PubChem.
E-sel TNF inh: TNF alpha driven E-selectin expression inhibition; HUVEC TNFa-induced E-selectin immunofluorescence, high content; inhibition, % at 2 µM; 120,000 tested, 0.71% active; AID 1246;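 active = inhibition above the batch mean plus 3 SD, and confirmed as a hit on visual image review, cut at about 43% in these data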
PLAP activator: activators of human placental alkaline phosphatase | activation fold at 20 µM | 96,000 tested, 1.2% active | purified PLAP enzyme, luminescent substrate read-out; stronger effect = higher value | P05187 | AID 696; in the data active = activation fold above about 2
Target sequence (P05187 whole entry, looked up): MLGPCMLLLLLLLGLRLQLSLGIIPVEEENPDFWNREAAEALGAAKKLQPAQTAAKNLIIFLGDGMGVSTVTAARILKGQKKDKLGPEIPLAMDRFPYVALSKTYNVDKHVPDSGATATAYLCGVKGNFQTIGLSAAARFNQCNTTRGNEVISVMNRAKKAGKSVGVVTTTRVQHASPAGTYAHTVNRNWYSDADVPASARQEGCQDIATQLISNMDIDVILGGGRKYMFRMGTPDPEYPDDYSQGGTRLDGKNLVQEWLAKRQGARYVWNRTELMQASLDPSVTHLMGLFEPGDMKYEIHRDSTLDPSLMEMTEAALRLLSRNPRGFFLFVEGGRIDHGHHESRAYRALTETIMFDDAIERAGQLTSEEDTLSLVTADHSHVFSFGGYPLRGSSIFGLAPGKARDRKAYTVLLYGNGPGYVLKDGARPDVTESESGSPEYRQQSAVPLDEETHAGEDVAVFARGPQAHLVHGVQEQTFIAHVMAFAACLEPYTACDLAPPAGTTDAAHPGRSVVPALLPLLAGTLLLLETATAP
VCAM1 TNFa inh: reduces TNF alpha induced VCAM1 expression in HUVEC | 95,000 tested, 0.48% active | HUVEC TNFa-induced VCAM-1 immunofluorescence, high-content imaging | inhibition, % at 2 µM | AID 802;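 active = inhibition above the batch mean plus 3 SD, with images confirmed as a hit by eye, cut at about 37% in these data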
HUVEC tox TNFa: toxic to HUVEC cells under TNF alpha stimulation. 93,000 tested, 0.17% active. cell count reduction, % at 2 µM. HUVEC TNFalpha-stimulated, Hoechst cell count, imaging;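 active = cell count reduction exceeding the screen mean by over 5 SD, scaled to untreated wells per plate, cut at about 78% in these data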;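 note: cells counted after 24 h of TNF alpha exposure following the 1 h pretreatment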
F-actin modifier: cytoskeleton assembly modification | HUVEC TNFa F-actin phalloidin imaging, high content | inhibition, % at 2 µM | 91,000 tested, 0.18% active | AID 836;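 active = inhibition above the batch mean plus 3 SD and confirmed as a hit by visual image inspection, cut at about 30% in these data, passing the limit was not always enough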
A number is an active result; – = inactive; · = not tested or not shown. In the library only some 2% were active in any assay of this set; here they are far more common.

SMILES	E-sel TNF inh	PLAP activator	VCAM1 TNFa inh	HUVEC tox TNFa	F-actin modifier
CCOC(=O)c1c(NC(=O)CSc2n[nH]c(N)n2)sc(CC)c1C	·	2.2	·	·	·
COc1ccc(Cc2nc(-c3ccc(Cl)cc3)no2)cc1	–	2	–	–	–
O=C(c1ccco1)N(Cc1ccc([N+](=O)[O-])cc1)c1ccc(Br)cc1	–	–	–	–	–
C=CCNC(=S)NNC(=O)c1ccc2c(c1)OCO2	–	2.2	–	–	–
CCCC1=Nc2cc(C(=O)NCCCOC(C)C)ccc2Sc2ccccc21	–	–	–	–	–
CC(C)c1ccc(NC2(C#N)C(=O)Nc3ccccc32)cc1 (centres undefined)	–	–	–	–	–
O=C(c1cnccn1)N1CCN(c2ccccc2)CC1	59	–	–	–	–
COC(=O)c1c(NC(=O)CSc2n[nH]c(N)n2)sc(C)c1C	·	–	–	–	·
Cc1nc(-c2ccccc2)sc1-c1nc(-c2cccs2)ncc1S(=O)(=O)c1ccccc1	·	–	–	–	–
CCOC(=O)/C(C#N)=C1/C=Cc2ccccc2N1CC	53	–	·	·	·
CCC1=NC(c2ccccc2Cl)N(O)C1(C)C (centres undefined)	–	–	59	–	–
O=C(NCc1ccccc1)c1ccc(COCC(F)(F)F)o1	–	–	·	·	·
CCN(C(=O)Cc1ccc(Br)cc1)C1CCCCC1	–	–	–	–	–
OCCN1CCN(Cc2cc(Cl)c3cccnc3c2O)CC1	–	2.2	–	–	–
COCCNC(=O)CSc1nc2cc3c(cc2c(=O)n1Cc1ccco1)OCO3	–	–	–	–	–
Cc1ccc(-c2ccc(/C=N\NC(=O)C3C(=O)NCC3c3ccccc3)o2)cc1Cl (centres undefined)	–	2.1	–	–	–
O=C(c1ccc(Br)o1)N1CCN(C/C=C/c2ccccc2)CC1	–	–	–	–	–
COCCNC(=O)CCc1nnc(C2(c3ccc(Cl)cc3)CCC2)o1	–	·	·	·	·
CCc1cccc(CC)c1NC(=O)COC(=O)c1cccc(-c2ccc(OC(C)=O)cc2)c1	73.7	·	·	·	·
Cc1ccc(NC(=O)c2ccccc2)cc1	–	–	–	–	–
CCN(CC)CCNC(=S)N1CCn2c(nc3ccccc32)C1	–	·	·	·	·
CCOC(=O)c1ccc(N2C(=O)c3n[nH]c(C)c3C2c2ccco2)cc1 (centres undefined)	–	2.7	–	–	–
Cc1ccc(CCNC(=O)C2CCCN(S(=O)(=O)c3c(C)noc3/C=C/N(C)C)C2)cc1 (centres undefined)	55	–	–	–	–
Cn1c(N)c(C(=O)COC(=O)CN2C(=O)c3ccccc3C2=O)c(=O)n(C)c1=O	68.2	·	·	·	·
Cc1ccc(-n2nnnc2SCC(=O)NNC(=O)c2ccco2)c(C)c1	–	2	–	–	–
SMILES	E-sel TNF inh	PLAP activator	VCAM1 TNFa inh	HUVEC tox TNFa	F-actin modifier
CC(C)CNC(=S)NNC(=O)c1ccc(OC(F)F)cc1	–	–	–	–	–
O=C1CCSc2cccc3cccc(c23)N1	·	–	90	84	–
Cn1c(CN2CCN(c3ccc(Cl)cc3)CC2)nc2ccccc21	·	–	–	–	–
CC(C)(C)n1nnnc1C(c1cccc(C(F)(F)F)c1)N1CCC(O)CC1 (centres undefined)	–	·	·	·	·
Cc1sc2nc(CN3CCCC3)nc(N3CCC(C(N)=O)CC3)c2c1C	–	2	–	–	–
CCOC(=O)CCCSc1nnc(CCCCCN2C(=O)c3cccc4cccc(c34)C2=O)o1	–	·	·	·	·
Cc1ccc(NC2OC(C(O)CO)C(O)C2O)cc1[N+](=O)[O-] (centres undefined)	64	–	–	–	·
c1cc2c3c(cccc3c1)NC1(CCCCCC1)N2	–	–	·	·	·
CCCOc1ccc(C(=O)C(c2ccccc2)N2CCOCC2)cc1 (centres undefined)	–	–	–	–	·
N#CC1=C(N)Oc2cc(N)ccc2C1c1ccc(F)cc1 (centres undefined)	–	–	–	–	·
COC(=O)c1ccccc1-n1cccc1C(=O)NP(=O)(N1CCOCC1)N1CCOCC1	–	·	·	·	·
C=CCOc1ccc(C(=O)CC)cc1OC	–	·	·	·	·
CCN(Cc1cc2ccc(C)cc2[nH]c1=O)C(=O)c1cccnc1	·	–	–	–	–
CCN(CC)C(=S)Nc1cc(C(=O)OC)ccc1C(=O)OC	–	·	·	·	·
Cc1cc2cc(CN3C(=O)c4ccccc4C3=O)ccc2n1C	–	·	·	·	·
Cc1cc(C=NCCCO)c(C)n1-c1cc(Cl)ccc1Cl	–	·	·	·	·
O=C(CN1CCCC1)Nc1c2c(nc3ccccc13)N(Cc1ccccc1)CC2	–	2	–	–	–
O=C(COc1ccc(-c2nnco2)cc1)NCc1ccccc1Cl	77.0	·	·	·	·
COc1ccc(CCNC(=O)C2CCN(Cc3nc(-c4cccc(Cl)c4)oc3C)CC2)cc1OC	–	2.2	·	·	·
C=CCn1c(Cc2nc3ccc(Cl)cc3[nH]2)n[nH]c1=S	–	2.4	–	–	–
Cc1ccc(C2=NNC(C(O)C(O)C(O)C(O)CO)S2)cc1 (centres undefined)	–	2	–	–	–
CCc1ccccc1OCC(=O)OCC(=O)N1CC(=O)Nc2ccccc21	–	·	·	·	·
Cc1csc(SCC(=O)Nc2ccc(S(=O)(=O)N3CCCC3)cc2)n1	–	–	–	–	–
CCOC(=O)c1c(C)n(C)c2ccc(OC)c(NC(=O)CN3CCN(C4CCCCC4)CC3)c12	–	2	–	–	–
CCn1nnnc1-c1ccc(OC)c(S(=O)(=O)NCc2ccccc2)c1	88	–	–	–	–
SMILES	E-sel TNF inh	PLAP activator	VCAM1 TNFa inh	HUVEC tox TNFa	F-actin modifier
CCC(Sc1nc2ccccc2s1)C(=O)Nc1cc(C)on1 (centres undefined)	–	·	–	–	–
CCC(Sc1nc2sc(C(=O)OC)c(C)c2c(=O)n1N)C(=O)NCC1CCCO1 (centres undefined)	–	–	–	–	–
COc1ccc(CN(C)C(=O)COC(=O)c2c(-c3ccccc3Cl)noc2C)cc1	–	·	·	·	·
Cn1c(=O)[nH]c(=O)c2c1nc(N1CCCCC1)n2CCCSc1nnnn1-c1ccccc1	89	·	·	·	·
O=C(Oc1c(CN2CCOCC2)cc(Cl)c2cccnc12)c1ccc(F)cc1	–	2	–	–	–
C[n+]1ccc(/C=C/c2ccc(Br)cc2)cc1	–	–	44	–	·
C1=C(CCNC2=NCCCCC2)CCCC1	·	–	–	–	–
Cc1ccc2oc(Nc3nc(-c4ccccc4)cc(=O)[nH]3)nc2c1	100	·	·	·	·
Cn1cc([N+](=O)[O-])c(C(=O)Nc2nc(-c3ccc(Cl)cc3)cs2)n1	97.8	–	–	–	–
O=C(Nc1ccc2c(c1)OCO2)C1CCN(S(=O)(=O)Cc2ccccc2)CC1	–	–	–	–	–
[O-][n+]1onc2c1C(N1CCOCC1)CCC2N1CCOCC1 (centres undefined)	81.7	–	–	–	–
O=C(CN1CCN(c2ccccc2F)CC1)c1c[nH]c2ccccc12	53.4	–	–	–	–
C=CCn1c(N2CCCC2)nc2c1c(=O)[nH]c(=O)n2C	–	–	41	–	–
Oc1ccccc1C1=Nc2ncnn2C(c2ccccc2)C1 (centres undefined)	96.5	–	·	·	·
COc1ccc(N2C(=O)CC(NC3CCCCNC3=O)C2=O)cc1 (centres undefined)	–	·	–	–	35
